This is a sample that favours compounds with a hit; in the whole collection about 3.5% have one here.
FBW7 activator: activators of human E3 ligase FBW7; 0.13% of 650,000 active; Q969H0; normalized activity (activation), % at 26.1 µM; AlphaScreen FBW7–phospho-cyclin E peptide binding, activator screen; AID 1259310; in the data active = normalized activity above about 1.9%;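 also: purified mutant Fbw7 with reduced substrate affinity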
Target sequence (Q969H0 whole entry, looked up): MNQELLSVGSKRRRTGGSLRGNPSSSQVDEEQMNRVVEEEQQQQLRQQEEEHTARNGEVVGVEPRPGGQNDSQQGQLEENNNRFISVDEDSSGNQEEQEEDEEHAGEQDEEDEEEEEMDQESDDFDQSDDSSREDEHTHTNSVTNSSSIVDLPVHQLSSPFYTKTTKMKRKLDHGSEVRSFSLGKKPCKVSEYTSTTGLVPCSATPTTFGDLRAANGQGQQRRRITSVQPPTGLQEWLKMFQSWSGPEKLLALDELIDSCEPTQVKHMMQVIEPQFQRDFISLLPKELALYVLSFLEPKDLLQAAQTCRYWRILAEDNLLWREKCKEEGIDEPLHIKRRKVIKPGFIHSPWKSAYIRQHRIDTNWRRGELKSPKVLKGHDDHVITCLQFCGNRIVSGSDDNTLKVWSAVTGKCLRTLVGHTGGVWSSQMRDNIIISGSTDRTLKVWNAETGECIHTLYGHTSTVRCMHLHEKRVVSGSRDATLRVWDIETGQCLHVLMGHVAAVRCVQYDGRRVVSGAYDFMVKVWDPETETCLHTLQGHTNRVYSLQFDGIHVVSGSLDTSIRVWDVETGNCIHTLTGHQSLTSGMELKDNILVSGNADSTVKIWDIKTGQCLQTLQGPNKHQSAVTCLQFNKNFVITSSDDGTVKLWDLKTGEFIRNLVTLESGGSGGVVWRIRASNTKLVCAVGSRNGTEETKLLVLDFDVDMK
GPR151 ag: activators of human GPR151; PathHunter beta-arrestin GPR151 cells, luminescence; activation, % at 11.2 µM; 1% of 650,000 active; AID 1508602; in the data active = activation above about 4.9%
TEAD-YAP block: TEAD-YAP interaction inhibition | HEK-TIYL cells, TEAD-Gal4/YAP UAS-luciferase luminescence | inhibition, % at 9.12 µM | 1.4% of 640,000 active | AID 1259422; in the data active = inhibition above about 32%
MITF primary: human MITF inhibition, primary screen; O75030; AlphaScreen MITF homodimerization, bead proximity signal; inhibition, % at 2.6 µM; 0.91% of 650,000 active; in the data active = inhibition above about 50%
GPR151 confirm: confirmation of human GPR151 activators; shares compounds with GPR151 ag; GPR151 PathHunter beta-arrestin cells, luminescence, 90 min; % of EA-reagent control over plate median; activation, % at 11.2 µM; 6,700 tested, under 10 active; AID 1508609;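 active = mean percent activation across replicates above the confirmation screen cutoff of 4.91%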
GPR119 ag: activates human GPR119 in a GPR151 counter-screen; shares compounds with GPR151 ag; GPR119 PathHunter beta-arrestin cells, luminescence, 90 min; 0 = compound-well median, 100 = enzyme-acceptor control; activation, % at 11.2 µM; 0.3% of 6,700 active;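 active = mean percent activation in the counterscreen above 29.09%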;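 also: counterscreen on off-target GPR119 to flag nonselective hits from the GPR151 activator screen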
Numbers stand for hits; n = inactive; x = not tested or not shown.

SMILES	FBW7 activator	GPR151 ag	TEAD-YAP block	MITF primary	GPR151 confirm	GPR119 ag
N#CC1=C(N)N(c2sc3c(c2C#N)CCCCC3)C2=C(C(=O)CCC2)C1c1ccccc1 (stereo not given)	n	n	n	n	x	x
O=C(CNC(=O)C1CCCCC1)NNC(=O)c1ccccc1Br	n	5.8	n	n	n	n
O=S(=O)(c1cccs1)N(Cc1ccco1)C1CCN(CCc2cccs2)CC1	n	7.5	n	n	n	n
COCCNCC(=O)Nc1nnc(C)s1	n	n	n	n	x	x
c1ccc2c(c1)OC[C@@H](c1nc3ccc(-c4ccncc4)cc3[nH]1)O2	n	n	n	n	x	x
CCOC(=O)c1cnc2c(C)cccc2c1Nc1ccc(N2CCCCC2)cc1	n	n	n	n	x	x
CCC(C)NC(=O)CCNC(=O)c1cn(-c2cccc(OC)c2)c(=O)c2ccccc12 (stereo not given)	n	n	n	n	x	x
O=C(Cc1n[nH]c(=O)c2ccccc12)Nc1ccccn1	n	5.4	n	n	n	n
Clc1cccc(-c2cnn3c(NCc4cccs4)ccnc23)c1	n	n	n	n	x	x
Cn1c(=O)[nH]c(=O)c2c1nc1[nH]c(-c3ccc(Cl)cc3)cn12	n	n	n	n	x	x
CC1(C)[C@H]2CC=C(CN3CCC(n4nccc4NC(=O)CCOc4ccccc4)CC3)[C@@H]1C2	n	5.3	n	n	n	n
Cc1c(C(=O)OCCOC(C)C)[nH]c2c1C(=O)CC(C)(C)C2	n	n	n	n	x	x
CC(C)(C)C(=O)/C=C(\N)Cc1ccccc1	n	8.1	n	n	n	n
Cc1ccc2c(COC(=O)c3ccc[n+]([O-])c3)cc(=O)oc2c1	n	n	n	n	x	x
CCCCCCCCCCCCCc1ccco1	n	7.1	n	n	n	n
Cc1ccc(Cn2c(SCC(=O)C(C)(C)C)nc3ccsc3c2=O)cc1	n	5.0	n	n	n	n
CC(=O)Nc1ccc(NC(=O)c2csc(-c3ccc(C(=O)NC4CC4)cc3)n2)cc1	n	n	n	n	x	x
Cc1ccc(CSc2nc3c(c(=O)[nH]c(=O)n3C)n2Cc2ccccc2)cc1	n	n	n	n	x	x
CSc1ccc(S(=O)(=O)N2CCCCCC2)cc1	n	5.0	n	n	n	n
CC(=O)c1ccc(-c2ccc(/C=C(\C#N)C(N)=S)o2)cc1	n	n	n	n	x	x
Cc1ccc2c(c1)-c1onc(C(=O)NC(C)CCc3ccco3)c1CO2 (stereo not given)	n	n	n	n	x	x
Cc1ccc(S(=O)(=O)N2CCN(C(=O)c3ccccc3)C2C(C)C)cc1[N+](=O)[O-] (stereo not given)	n	n	n	n	x	x
COC(=O)c1ccc(NC(=O)/C(=C\c2ccc(OC)c(OC)c2)NC(=O)c2ccc(Cl)cc2)cc1	n	7.8	n	n	n	n
Cc1ccc(OCCn2cncn2)c([N+](=O)[O-])c1	n	n	n	n	x	x
CC1(C)CC(=O)C2=C(C1)OC1=C(C(=O)CC(C)(C)C1)C2C=C(Cl)Cl	n	6.6	n	n	n	n
SMILES	FBW7 activator	GPR151 ag	TEAD-YAP block	MITF primary	GPR151 confirm	GPR119 ag
CCOC(=O)c1cc2oc(C)cc2n1CC(=O)NC1CC1	n	n	n	n	x	x
Cc1cc(=O)[nH]c(SC(C)C(=O)Nc2cccc(Cl)c2)n1 (stereo not given)	n	8.7	n	n	n	n
CCCCC/C=C/C=C1/C(=O)C=C[C@@H]1C/C=C\CCCC(=O)O	x	n	x	n	x	x
CCOC(=O)c1c(N)sc(C)c1-c1cccc(Cl)c1	n	n	n	n	x	x
NC(=O)/C(=C\c1ccco1)NC(=O)c1ccccc1Br	n	6.6	n	n	n	n
CC(=O)N1CCc2c(sc(NC(=O)C(C)(C)C)c2C(N)=O)C1	n	6.4	n	n	n	n
COc1ccc(/C(=N/O)C(C)(C)NO)cc1	n	5.1	n	n	n	n
Cc1cccc(NC(=O)N2CCCC(N3CCN(c4ccccc4)CC3)C2)c1 (stereo not given)	n	n	n	n	x	x
CSCCCNC(=O)Cn1nnnc1CN1CCCCCC1	n	13	n	n	n	n
COCCOC(=O)c1c(C)oc2ccc(OCC#N)cc12	n	11	n	n	n	n

Assay outcomes deposited in PubChem by The Scripps Research Institute Molecular Screening Center.
